According to PubChem BioAssay (EPA / NIEHS):
Inconclusive results are not listed. Active and inactive are the calls of the source. The calls were made as follows: active = hit-call score of the fitted dose curve at least 0.9, where 1 is the maximum; inconclusive = response in the unintended direction; inactive = score below 0.9.

Columns and labels:
[1] = target: Cellular tumor antigen p53 (Homo sapiens) (UniProt P04637); experiment: TOX21_p53_BLA_p2_ratio: Tox21 HCT-116 p53 Agonism Beta-lactamase Assay, Ratio, Phase 2 (AID 2283592)
Cellular tumor antigen p53 (Homo sapiens), sequence (P04637 whole entry, looked up): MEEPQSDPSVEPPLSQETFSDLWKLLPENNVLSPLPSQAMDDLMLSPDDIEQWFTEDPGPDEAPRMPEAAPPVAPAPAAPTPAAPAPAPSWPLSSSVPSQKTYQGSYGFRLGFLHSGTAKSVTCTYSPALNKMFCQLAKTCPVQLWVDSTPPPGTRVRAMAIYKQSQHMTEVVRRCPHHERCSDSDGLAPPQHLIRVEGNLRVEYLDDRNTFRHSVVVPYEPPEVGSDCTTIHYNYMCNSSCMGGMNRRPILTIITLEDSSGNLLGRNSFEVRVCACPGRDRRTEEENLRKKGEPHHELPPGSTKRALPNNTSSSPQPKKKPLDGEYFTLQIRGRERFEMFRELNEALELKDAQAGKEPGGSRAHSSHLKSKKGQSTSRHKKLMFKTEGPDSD
How it was run: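 In this cell-based reporter format, HCT116 cells were dosed with chemicals delivered from DMSO by 217-fold dilution and incubated 16 h at 37C. Emission at 460 and 530 nm after 2 h CCF4-AM loading provided the ratio, fitted upward versus DMSO.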

[2] = TOX21_p53_BLA_p3_viability: Viability Assessment in the Tox21 HCT-116 p53 Agonism Beta-lactamase Assay, Phase 3 (AID 2283593);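 also: cells exposed to compound for 16 h before reading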
How it was run: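 HCT116 cells, 4000/well, dosed 5 h after plating by pin transfer (217-fold dilution from DMSO stock) and incubated 16 h at 37C, 5% CO2. Viability read as ATP luminescence with CellTiter-Glo after 30 min at room temperature.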

[3] = target: Cellular tumor antigen p53 (Homo sapiens) (UniProt P04637); experiment: TOX21_p53_BLA_p3_ratio: Tox21 HCT-116 p53 Agonism Beta-lactamase Assay, Ratio, Phase 3 (AID 2283596)
How it was run: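 HCT116 p53-bla cells (4000/well) given compound in DMSO (217-fold dilution) after 5 h, incubated 16 h at 37C. CCF4-AM substrate 2 h at room temperature; 460/530 nm emission ratio, gain fitted against DMSO.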

[4] = target: Cellular tumor antigen p53 (Homo sapiens) (UniProt P04637); experiment: TOX21_p53_BLA_p5_ratio: Tox21 HCT-116 p53 Agonism Beta-lactamase Assay, Ratio, Phase 5 (AID 2283599)
How it was run: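 HCT-116 p53-bla cells (4000/well) plated 5 h, dosed with compound (217-fold DMSO dilution) for 16 h at 37 C; CCF4-AM substrate 2 h at room temperature. Activity is the 460/530 nm emission ratio (405 nm excitation), fitted in gain-of-signal direction versus DMSO.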

[5] = target: Cellular tumor antigen p53 (Homo sapiens) (UniProt P04637); experiment: TOX21_p53_BLA_p4_ratio: Tox21 HCT-116 p53 Agonism Beta-lactamase Assay, Ratio, Phase 4 (AID 2283601)
How it was run: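 HCT-116 p53 beta-lactamase reporter cells (4000/well) preincubated 5 h, then compound (217-fold dilution of DMSO stock) for 16 h at 37C. CCF4-AM substrate added 2 h at room temperature; 460/530 nm emission ratio fitted upward versus DMSO.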

[6] = TOX21_p53_BLA_p5_viability: Viability Assessment in the Tox21 HCT-116 p53 Agonism Beta-lactamase Assay, Phase 5 (AID 2283600)
How it was run: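 Compounds, pinned from DMSO at 217-fold dilution, were left on the cells for 16 h. The viability endpoint was ATP content measured by CellTiter-Glo luminescence, where falling signal reflects cytotoxicity.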

Measured: outcome

Cc1ccc2ccccc2c1
not listed: [6]
inactive: all other assays above

CC(C)NC(C)C
inactive: all assays above

Nc1nc(N)nc(N)n1
not listed: [6]
inactive: all other assays above

Nc1n[nH]c(N)n1
inactive: [1] | [2] | [3] | [6]
